Experimental data published in PubChem BioAssay AID1259324 (C. David Weaver Laboratory, Vanderbilt University, 2017).
Out of some 34,000 compounds screened, fewer than 10 were called active.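 The calls were made as follows: active = primary screen hit, no activity in plain HEK293 cells, and in GIRK2-only cells above 5% efficacy rising with concentration; inactive = the rest, including fluorescent compounds.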 A selection follows.

These molecules were tested against G protein-activated inward rectifier potassium channel 2 (Homo sapiens) (UniProt P48051) (assay: GIRK2 activation atop partial GPCR stimulation – cell-based, HEK293, thallium flux, summary (AID 1259324)). Conditions: HEK293 GIRK2/NPY4 cells, thallium flux fluorescence.
Chain of G protein-activated inward rectifier potassium channel 2 (Homo sapiens) (P48051 whole entry, looked up): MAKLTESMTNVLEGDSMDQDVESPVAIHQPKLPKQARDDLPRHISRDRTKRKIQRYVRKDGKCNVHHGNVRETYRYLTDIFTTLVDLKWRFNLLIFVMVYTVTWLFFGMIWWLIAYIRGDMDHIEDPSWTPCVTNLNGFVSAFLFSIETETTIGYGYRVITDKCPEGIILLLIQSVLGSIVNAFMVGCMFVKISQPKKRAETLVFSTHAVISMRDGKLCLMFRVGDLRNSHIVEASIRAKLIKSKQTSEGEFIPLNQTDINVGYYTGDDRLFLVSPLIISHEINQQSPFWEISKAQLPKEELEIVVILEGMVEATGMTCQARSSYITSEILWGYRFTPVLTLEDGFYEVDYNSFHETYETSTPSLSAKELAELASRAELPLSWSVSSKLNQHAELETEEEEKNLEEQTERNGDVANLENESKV

outcome, inactive:
CON(C)C(=O)C1CN(C(=O)c2cccs2)C1, COc1cn(CC(=O)Nc2ccc3c(c2)OCO3)c(CSc2ncccn2)cc1=O, CCOC(=O)C1CCN(C(=O)c2csc(Nc3ccccc3)n2)CC1, COc1ccc(CC(=O)NCCOc2ccc(F)cc2)cc1OC, CCOc1ccc2nc(NC(=O)c3ccc(S(=O)(=O)N(C)C)o3)sc2c1, O=c1[nH]c(SCc2nc(-c3cccc(C(F)(F)F)c3)no2)nc2ccsc12, COc1cc(N2CCN(S(C)(=O)=O)CC2)nc(OC)n1, CCC(CO)NC(=O)C(=O)Nc1c2c(nn1-c1ccccc1)CS(=O)(=O)C2 (stereo not given), CN1CCN(C(CNS(=O)(=O)c2ccc(C(C)(C)C)cc2)c2cccn2C)CC1 (stereo not given), COc1cccc(-n2nnnc2SCC(=O)Nc2ccccc2Cl)c1, COc1ccc(Cc2nnc(Nc3cc(C)ccc3C)[nH]c2=O)cc1, Cc1cc(=O)n(CC(=O)Nc2ccncc2)cn1, CCCCOc1ccc(C(=O)Nc2ccc3c(c2)CCC(=O)N3CCC)cc1, COc1cccc(C(=O)NCC2COC3(CCCCC3)O2)c1OC (stereo not given), NC(=O)C1CCN(c2oc(-c3ccco3)nc2S(=O)(=O)c2ccc(Cl)cc2)CC1, Cc1nnc(NC(=O)CCn2cnc3c(cnn3-c3ccc(F)cc3)c2=O)s1, O=C(NCC(=O)N1CCOC(c2ccccc2)C1)C(=O)NCc1ccccc1Cl (stereo not given), O=C(NCCc1ccc(F)cc1)c1cc(=O)c(OCc2ccccc2)co1 inactive; active, NC(=O)C1Cc2ccccc2N1C(=O)Nc1ccc2c(c1)OCO2 (stereo not given), CCc1nnc(NC(=O)c2nnn(-c3ccc(Cl)cc3)c2C)s1, COc1ccc(NC(=O)C2CCCCC2)cc1N1CCCCC1=O, COCCNC(=O)c1ccc(Oc2c(C)oc3cc(OC)ccc3c2=O)cc1, CN(C(=O)c1cccc(F)c1)C1(C)CCS(=O)(=O)C1 (stereo not given), Cc1cn2c3c(=O)n(C)c(=O)n(C)c3nc2n1CC(=O)c1ccc(Cl)cc1, Cc1cccc(NC(=O)c2ccc3nn(CC(=O)Nc4ccc(C)c(F)c4)c(=O)n3c2)c1, Cc1cccc(CC(=O)NCC2(c3cccs3)CCCC2)c1, CS(=O)(=O)N1CCC(CNC(=O)c2ccc(F)c(F)c2)CC1, O=C(NCCCN1CCCC1=O)C(=O)Nc1c2c(nn1-c1cccc(Cl)c1)CSC2, COc1ccc(S(=O)(=O)NCC(c2ccc(C)cc2)N2CCN(C)CC2)cc1OC (stereo not given), Cc1nc(-c2cccs2)c(CCC(=O)N(C)C2CCS(=O)(=O)C2)s1 (stereo not given), CNc1nn(CC(=O)Nc2ccc(C(C)=O)cc2)c(N)c1-c1nc(-c2ccc(C)cc2)no1, Cc1cc(-c2nnc(NC(=O)c3cccc(Oc4ccccc4)c3)o2)n(C)n1 inactive; active, COCC(C)(O)CNC(=O)Cc1cccc(C)c1 (stereo not given), CN1CCOc2ccc(NC(=O)C3(c4ccc(F)cc4)CC3)cc2C1=O, O=c1oc(-c2ccncc2)nc2c(Cl)cccc12, O=C(Cn1nc(C2CC2)c2cnn(-c3ccc(F)cc3)c2c1=O)N1CCOCC1, COC(=O)c1ccc(C(=O)NCCCC(=O)Nc2cccc3cccnc23)cc1, CN(C)C(=O)C(NC(=O)OC(C)(C)C)c1ccccc1Cl (stereo not given), CC(C)S(=O)(=O)c1ccc(CC(=O)NCc2n[nH]c(=O)c3ccccc23)cc1, O=C(c1ccc(N2CCCC2)nn1)N1CCN(C(=O)c2ccco2)CC1, O=C(c1ccc2c(c1)OCO2)N(Cc1ccsc1)Cc1ccccn1, CSc1nnc(CNC(=O)C23CC4CC(CC(C4)C2)C3)n1-c1ccccc1, Cc1ccc(S(=O)(=O)NCCNc2ccc(Nc3cccc(C)n3)nn2)c(C)c1, O=c1c2cn[nH]c2nc(SCc2nc(-c3ccccc3)no2)n1-c1ccccc1, O=C(Cc1cccc2ccccc12)NCCOc1ccc2c(c1)OCO2, Cc1cc(C)c2sc(N3CCN(C(=O)C4CCCN(S(C)(=O)=O)C4)CC3)nc2c1 (stereo not given), COc1cccc(C(=O)Nc2ccc(N3CCCC3=O)c(OC)c2)c1, Cc1ccc(NC(=S)NC(=O)c2ccc(F)cc2)nc1, Cc1cc(C)n(S(=O)(=O)c2cccc(S(C)(=O)=O)c2)n1, COc1ccc(-c2cc3c(=O)n(Cc4nc(-c5ccc(OC)cc5OC)no4)ccn3n2)cc1, CSc1ccccc1C(=O)Nc1nnc(-c2cc(C)nn2C)o1, Cn1c(=O)c2c(nc3n(CC(=O)O)c(-c4ccccc4)cn23)n(C)c1=O, COc1nn(C)cc1-c1nnc(SCC(=O)N2CCCc3ccccc32)n1C, Cc1cccc(CS(=O)(=O)NCC2(O)CCc3ccccc32)c1 (stereo not given), COC(=O)c1ccc(NC(=O)Cn2c(=O)n(C(C)C)c(=O)c3nscc32)cc1, NS(=O)(=O)c1ccc(NC(=O)c2ccc(=O)n(Cc3ccc(F)cc3)c2)cc1, CCOC(=O)Cc1csc(NC(=O)c2nc(-c3cnccn3)no2)n1, Cc1cccc(Nc2ccc(N3CCN(S(=O)(=O)c4cccs4)CC3)nn2)n1, COCCNC(=O)CCn1cnc2c(cnn2C(C)(C)C)c1=O, O=S(=O)(NCC#CCN1CCc2ccccc2C1)c1c(F)cccc1F, Cc1ccc(-c2ccc(=O)n(CCCC(=O)Nc3ccc(S(N)(=O)=O)cc3)n2)cc1, COc1cc(OC)cc(C(=O)N2CCc3cc(S(=O)(=O)NC4CCCC4)ccc32)c1, Cn1cccc1C(CNS(=O)(=O)c1ccc(F)cc1)N1CCOCC1 (stereo not given), Cn1cccc(C(=O)N2CCC(c3nnc(-c4ccco4)s3)CC2)c1=O, O=C(NCC1(c2cccs2)CCOCC1)Nc1cccc(C(F)(F)F)c1, CC(=O)c1ccc(S(=O)(=O)N2CCC(c3nnc(C4CC4)o3)CC2)cc1, COc1ccc(Cl)cc1N1CC(c2nc(-c3ccccc3C)no2)CC1=O (stereo not given), O=C(CCCS(=O)(=O)c1ccccc1)Nc1nc2c(F)cccc2s1, COc1ccc(Cl)cc1C(=O)NCCNc1cc(-n2ccnc2C)ncn1, Cc1cc(C(=O)Nc2nc(-c3cccs3)cs2)on1 inactive; active, CC(C)(C)C(=O)N1CCc2ccc(NS(=O)(=O)c3ccc(Cl)s3)cc21, Cc1cccc(NC(=O)c2cc(-c3ccco3)nc3c2c(C)nn3C2CCS(=O)(=O)C2)c1 (stereo not given), O=C(Cc1ccc(-c2ccccc2)cc1)NCC1CCN(Cc2ccco2)CC1, Cc1ccc(-n2ccnc2N2CCN(C(=O)c3cccs3)CC2)cc1, COc1ccc(C)cc1S(=O)(=O)NCC(c1ccc(F)cc1)N1CCN(C)CC1 (stereo not given), O=C(NCC(O)c1ccc(C(F)(F)F)cc1)C1(c2cccs2)CCCC1 (stereo not given), O=C(C1CC=CCC1)N1CCN(CCn2ccnc2)CC1 (stereo not given), CCOc1ccc(NC(=O)NCCCn2nc(-c3ccncc3)ccc2=O)cc1 inactive; active, COc1ccc(NC(=O)Cn2cc(OC)c(=O)cc2CSc2nccc(C)n2)cc1, CCOC(=O)N1CCN(C(c2ccccc2F)c2sc3nc(CC)nn3c2O)CC1 (stereo not given), CCOc1ccc2ccccc2c1C(=O)N1CCN(c2ncnc3c2nnn3C)CC1, Cn1c(=O)c2cc(C(=O)NC3CCCCCC3)sc2n(C)c1=O, CCOc1ccc(-c2cc(=O)n(CC(=O)Nc3ccccc3F)cn2)cc1, COC(=O)c1c2c(nc3c1c(-c1ccccc1)nn3C1CCS(=O)(=O)C1)CCC2 (stereo not given), O=C(C1CCCCC1)N(CCN1CCOCC1)c1nc2c(Cl)cccc2s1, CCC(=O)Nc1ccc(SCC(=O)NCC2CCCO2)nn1 (stereo not given), COc1ccccc1C1(CNC(=O)Cc2ccc(F)cc2)CCOCC1, O=C(c1cccs1)N1CCc2ccc(NS(=O)(=O)Cc3cccc(Cl)c3)cc21, O=C(Cc1cc(-c2ccc(F)cc2)on1)N1CCc2ccccc21, Cc1c(C(=O)NCc2ccccc2Cl)nnn1-c1ccc(F)cc1, O=C(NCCC1=CCCCC1)C(=O)NCc1nc(-c2ccccc2)no1, COc1ccc(CCNC(=O)Nc2cc(N3CCCS3(=O)=O)ccc2C)cc1, COc1ccccc1CCNC(=O)Cc1csc(NC(=O)C2CCC(=O)N2)n1 (stereo not given), COc1coc(C(=O)Nc2ccc(C(N)=O)cc2)cc1=O, COc1ccc(NC(=O)N2CCN(c3cc(OC)nc(OC)n3)CC2)cc1
